Compound activity as filed in PubChem BioAssay.
The list is not random: actives were taken first. Their share in the collection is about 18%.
TDP1 cell CPT = DT40-hTDP1 cell growth loss with CPT. Potency, µM (top dose mostly 46.2 µM), for inactives: top-dose activity change, negative = growth inhibition, usual class: inhibitors. AID 686979. actives 12% (n = 420,000). chicken DT40 Tdp1-/-;hTDP1 cells + 20 nM CPT, ATP luminescence, 48 h; note: potency is the fitted concentration of half-maximal effect; nearly all actives have a fitted effect of over 55% in size
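Cell growth measured by CellTiter-Glo luminescence after a minimum 48 h, 37 C compound exposure with 20 nM CPT in Tdp1-knockout DT40 cells stably expressing hTDP1, seeded 400/well; qHTS titration format.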
CtBP-E1A inh = CtBP/E1A binding inhibition | actives 0.49% (n = 340,000) | AlphaScreen GST-E1A/His-CtBP binding, 1536-well; active compounds read low | AID 651724 | activity change, % (concentration not given with the values); in the data active = activity change below about -65%; inconclusive = mostly about -30% to -63%
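Steps: dispense buffer (Tris pH 8.0, NaCl 300 mM, TCEP 1 mM, BSA, Tween 20); add 5X protein mix (GST-E1A, His-CtBP, 125 nM each); pin 23 nL compound; 2 h at 37 °C, dark; add 5X beads (50 ug/mL); 1 h; read.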
TDP1 cell noCPT = qHTS for Inhibitors of human tyrosyl-DNA phosphodiesterase 1 (TDP1): qHTS in cells in absence of CPT | Potency, µM (highest dose often 46.2 µM), without a hit: at the top dose activity change, negative = growth inhibition, hits mostly inhibitors | actives 15% (n = 420,000) | DT40 Tdp1-/- hTDP1 cells, no CPT, ATP luminescence, 48 h; note: potency is the fitted concentration of half-maximal effect; nearly all actives have a fitted effect of over 55% in size
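Camptothecin absent (DMSO only). Human TDP1-complemented DT40 knockout cells, 400 cells/well, 37 °C for minimum 48 hr; ATP measured via CellTiter-Glo, 30 min dark incubation, luminescence.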
IL1B secr inh = inhibitors of inflammasome signaling (IL-1 beta secretion). activity change, % at 57.5 µM. AID 743279. actives 4.7% (n = 360,000). THP-1 LPS/ATP IL-1B secretion, AlphaLISA, 16 h; active compounds read low; in the data active = activity change below about -50%; inconclusive = mostly about -30% to -49%
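Secreted IL-1B measured by AlphaLISA bead assay after 16 h compound exposure of THP-1 cells; compounds (final up to 57.5 uM) added 1 h before LPS (250 ng/mL) and ATP (1.25 mM) stimulation; lower signal means less secretion.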
TDP1 inh = inhibitors of human tyrosyl-DNA phosphodiesterase TDP1. Q9NUW8. recombinant TDP1, AlphaScreen DNA substrate cleavage. Potency, µM (doses to about 130 µM), for inactives: top-dose activity change, negative = inhibition, hits mostly inhibitors. actives 0.28% (n = 350,000). AID 485290; note: potency is the fitted concentration of half-maximal effect; nearly all actives have a fitted effect of over 40% in size
Target sequence (Q9NUW8 whole entry, looked up): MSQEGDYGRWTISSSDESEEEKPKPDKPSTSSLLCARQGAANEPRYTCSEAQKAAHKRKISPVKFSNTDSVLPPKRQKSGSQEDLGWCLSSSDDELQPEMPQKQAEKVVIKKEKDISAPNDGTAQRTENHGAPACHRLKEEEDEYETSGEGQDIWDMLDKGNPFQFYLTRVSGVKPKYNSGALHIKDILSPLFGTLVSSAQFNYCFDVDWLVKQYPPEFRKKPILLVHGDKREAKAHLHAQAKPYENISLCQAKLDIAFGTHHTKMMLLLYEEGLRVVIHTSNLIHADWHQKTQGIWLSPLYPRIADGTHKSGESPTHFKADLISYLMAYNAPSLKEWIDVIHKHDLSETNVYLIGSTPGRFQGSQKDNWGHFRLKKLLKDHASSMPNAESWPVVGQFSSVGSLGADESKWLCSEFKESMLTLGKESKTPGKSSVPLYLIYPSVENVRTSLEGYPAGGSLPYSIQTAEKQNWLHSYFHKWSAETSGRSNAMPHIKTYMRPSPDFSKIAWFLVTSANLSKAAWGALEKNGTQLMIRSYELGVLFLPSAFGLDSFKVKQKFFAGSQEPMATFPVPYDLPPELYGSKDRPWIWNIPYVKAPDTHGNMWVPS
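Signal: AlphaScreen proximity between streptavidin donor and anti-FITC acceptor beads on intact substrate. Reaction: Tdp1 1 nM, substrate 15 nM final, 5 min RT after 15 min compound preincubation.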
Six1-Eya2 inh = inhibitors of human Six1/Eya2 interaction; actives 0.56% (n = 360,000); activity change, % (test concentration not listed); AID 651725; AlphaScreen GST-Six1/His-Eya2 binding, biochemical; active compounds read low; in the data active = activity change below about -65%; inconclusive = mostly about -30% to -63%
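AlphaScreen with GST-Six1 and His-Eya2 (5X mix: 250 nM and 500 nM), glutathione donor and nickel acceptor beads; buffer 50 mM Tris pH 8.0, 300 mM NaCl, 1 mM TCEP; 1 h at 37 C in the dark.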
* = called active by the depositor; i = inactive; ? = inconclusive; nt = not tested or not shown; [ ] = dose if it differs, or a comment. Unless noted, calls come from the whole dose curve; as a rule, active = well fitted curve in the direction sought with a large enough effect; inconclusive = small, poorly fitted or top-dose-only effect, or another doubt; inactive = no such curve, though single readings can be large; an effect the other way counts as inactive or inconclusive. % is set by controls: 0 for no effect and ±100 for the full control effect.

SMILES	TDP1 cell CPT	CtBP-E1A inh	TDP1 cell noCPT	IL1B secr inh	TDP1 inh	Six1-Eya2 inh
O=C(NCc1cn(-c2ccccc2)nc1-c1ccccc1)c1cc([N+](=O)[O-])cc([N+](=O)[O-])c1	?	0	?	?	6%	2
O=C(CN(Cc1ccc(Cl)cc1)C(=O)c1csnn1)NCc1ccc(F)cc1	-16%	0	?	16	nt	-14
O=C(NCC(c1ccc(F)cc1)N1CCOCC1)c1cccnc1Sc1ccc(Cl)cc1 (centres undefined)	?	7	?	-3	10%	-6
CN(C)S(=O)(=O)c1cccc(NC(=O)CSc2nc3ccccc3n2-c2ccccc2)c1	?	-20	26µM*	-11	2%	-9
Cc1c(OCC(F)(F)F)ccnc1CSc1nc2ccccc2[nH]1	?	1	23µM*	?	5%	2
COCCN1C(=O)c2ccccc2C1c1nnnn1-c1ccc2c(c1)OCCO2 (centres undefined)	-9%	7	5%	0	nt	7
CCCNC(=O)NC(=O)CSc1ncc(C(F)(F)F)cc1Cl	-3%	-13	-6%	-7	0%	-8
Cc1cc(NC(=O)CCC(=O)N(CCC(C)C)C(C(=O)NCC2CCCO2)c2ccccc2C)no1 (centres undefined)	-11%	-4	?	-57*	10%	2
CN(CCCN1CCOCC1)C(=O)c1ccc2nc(Cc3cccc(Cl)c3)oc2c1	?	-6	?	i	0%	8
Cc1ccc(-c2cc(C(F)F)n3ncc(C(=O)N4CCc5ccccc54)c3n2)cc1	1.8µM*	nt	1.8µM*	44	1%	1
Cc1cccc(N2CCN(S(=O)(=O)c3ccc4c(c3)OCCO4)CC2)c1C	-12%	23	-28%	8	5%	12
O=C(Cc1ccc(F)cc1)Nc1cccc(S(=O)(=O)N2CCCC2)c1	-3%	-1	-22%	-8	6%	6
COc1ccc(S(=O)(=O)N2CCOCC2)cc1C(=O)N(C)CCOc1ccc(Cl)cc1	?	nt	16µM*	3	1%[56.1 µM]	1
Cn1c2ccccc2c2nnc(SCCN3CCOCC3)nc21	?	-12	-18%	7	nt	-5
CC(C)CNC(=O)c1ccc(-c2ccc(F)c(F)c2)c2ccoc12	?	9	18µM*	-66*	nt	16
O=C(O)COc1c(Cl)cc(/C=C2\NC(=O)NC2=O)cc1Br	-1%	-1	9%	0	1%	8
Cc1cc(C)n2c(Nc3c(C)cccc3C)c(-c3ccccn3)nc2n1	5.8µM*	?	7.3µM*	183	nt	-90*
O=C(Nn1c(-c2ccc(Br)cc2)nc2ccccc2c1=O)c1cccnc1	?	-2	23µM*	23	-1%	-5
CC(=O)OCCN1C(=O)c2ccc(-c3nc4ccccc4c(=O)o3)cc2C1=O	?	2	?	39	nt	3
O=C(COC(=O)/C=C/c1cccc(C(F)(F)F)c1)NCc1cccs1	-21%	-1	-4%	-3	0%[56.1 µM]	13
Cc1nc(NCc2ccc3c(c2)OCO3)c2oc3ccccc3c2n1	-21%	-6	-26%	-52*	-7%[56.1 µM]	-10
C[C@@]12C[C@@H](O)[C@H]3[C@@H](CCC4=CC(=O)CC[C@]43C)[C@H]1CC[C@H]2C(=O)CO	nt	nt	nt	nt	-2%[21 µM]	nt
O=C(Cn1nc(-c2ccccc2)c2ccccc2c1=O)Nc1cccc(O)c1	0%	16	-23%	-52*	nt	-7
CC(Oc1ccccc1)C(=O)N=Nc1c(O)[nH]c2ccc(Br)cc12 (centres undefined)	-3%	-13	-5%	25	5%	6
